# Laboratory results published in ChEMBL document CHEMBL1157539, “Thousands of chemical starting points for antimalarial lead identification” (Nature, 2010).
# Legend:
# Assay type in all cases: functional
# Plasmodium falciparum [1] = assay: GSK_TCMDC: Inhibition of Plasmodium falciparum 3D7 in whole red blood cells, using parasite LDH activity as an index of growth. Test compounds present at 2uM
# Plasmodium falciparum [2] = assay: GSK_TCMDC: Inhibition of Plasmodium falciparum Dd2 in whole red blood cells, using parasite LDH activity as an index of growth. Test compounds present at 2uM
# HepG2 = assay: GSK_TCMDC: Percent inhibition of human HepG2 cell line. Test compounds present at 10uM.
Structure (SMILES),Inhibition (Plasmodium falciparum [1]) [%],Inhibition (Plasmodium falciparum [2]) [%],Inhibition (HepG2) [%]
COCCCNc1nc2cc(OC)c(OC)cc2c2nc(-c3ccccc3)nn12,95,97,6
COc1ccc(CCNC(=O)c2ccc(-n3cc(NC(=O)c4cccnc4)cn3)cc2)cc1OC,90,89,17
Cc1cc(NCCCN2CCCC2=O)n2c(nc3ccccc32)c1C#N,93,48,4
Cc1cccc2nc(-c3cccc(-c4cccc(NC(=O)c5cnn6cccnc56)c4)c3)[nH]c12,100,17,14
COc1ccc2c(NN=Cc3cccc(C)n3)ccnc2c1,96,51,0
O=C(Cc1ccc([N+](=O)[O-])cc1)N1CCc2cc3nccc(N4CCN5CCC[C@@H]5C4)c3cc21,95,7,0
CCCCOc1ccc(-n2c(Nc3ccccc3)nc3cc(S(N)(=O)=O)ccc32)cc1,90,72,0
O=C(Nc1ccc(OC2CCN(Cc3ccsc3)CC2)c(Cl)c1)c1ccc(F)cc1.O=C(O)C(F)(F)F,98,83,31
COc1cccc(C2CCCN(CCCCNC(=O)c3ccc(NC(=O)c4ccc(Cl)cc4)cc3)C2)c1 (stereo not drawn),95,6,24
CN1CCCN(Cc2ccc(-c3cccc(NC(=O)c4ccc(C#N)cc4)c3)cc2)CC1.O=C(O)C(F)(F)F,100,26,29
COc1ccc(-c2cccc(NC(=O)c3ccc(C#N)cc3)c2)cc1CN1CCCN(C)CC1.O=C(O)C(F)(F)F,100,89,22
Cc1cc2nc(-c3ccc(C(=O)NCc4cccc(C(F)(F)F)c4)cc3)[nH]c2cc1C,98,34,4
Cn1cccc1C(=O)C(=O)Nc1ccc(-c2ccc(-c3nc4cc(F)ccc4[nH]3)cc2)cc1,92,33,44
COC(=O)c1sc2ccccc2c1NC(=O)c1ccc(C)c(C)c1,88,48,4
O=C(O)C(F)(F)F.c1ccc2[nH]c(-c3ccc(-c4ccc(CN5CCN(c6ccncc6)CC5)cc4)cc3)nc2c1,100,100,48
Br.Oc1ccc2nc(N3CCNCC3)nc(NCCCc3ccccc3)c2c1,100,0,14

Structure (SMILES),Inhibition (Plasmodium falciparum [1]) [%],Inhibition (Plasmodium falciparum [2]) [%],Inhibition (HepG2) [%]
Cc1ccc(C(=O)Nc2ccc(OC3CCN(CCC(C)C)C3)c(Cl)c2)cc1.O=C(O)C(F)(F)F (stereo not drawn),83,38,63
CC1CN(c2cc(=O)n(Cc3ccc(NC(=O)Nc4ccc(-c5ccccc5)cc4)cc3)cn2)CC(C)N1.O=C(O)C(F)(F)F (stereo not drawn),87,20,0
CCCNC[C@@H](O)[C@H](Cc1ccccc1)NC(=O)c1cc2c3c(c1)c(CC)cn3CCS(=O)(=O)N2C,97,98,0
COc1cc(Nc2nccc(N3CCC(NC(=O)C4COc5ccccc5O4)C3)n2)cc(OC)c1OC (stereo not drawn),90,58,5
Cl.OC(c1cccc(OCc2ccccc2)c1)C1CN(CCc2ccccc2)CCC1(O)c1ccccc1 (stereo not drawn),98,98,7
CN1CCCN(Cc2cccc(-c3cccc(NC(=O)c4ccc(C#N)cc4)c3)c2)CC1.O=C(O)C(F)(F)F,89,4,7
O=C(c1cc(-c2cccs2)n[nH]1)N1CCN(S(=O)(=O)c2ccc(Br)cc2)CC1,93,95,0
CCN(CC)CCCSc1ccc(-c2ccc(SCCCN(CC)CC)cc2)cc1,87,30,38
Oc1ccc2ncnc(Nc3ccc(OCc4cccc(F)c4)c(Cl)c3)c2c1,100,30,24
CC(C)(CNCc1ccc(Cl)c(Cl)c1)c1nc(-c2ccc(Cl)c(O)c2)c(-c2ccncc2)[nH]1.Cl,100,97,43
Oc1ccc2[nH]c(-c3cccc(F)c3)nc2c1CN1CCCC1,100,47,0
CC(C(=O)N1CCCC1)N1CCN(S(=O)(=O)c2ccc(C(C)(C)C)cc2)CC1 (stereo not drawn),98,86,4
O=C(Nc1ccc(Cn2nc(Cl)c(N3CCNCC3)cc2=O)cc1)Nc1ccc(-c2ccccc2)cc1.O=C(O)C(F)(F)F,97,49,99
O=C(NCCc1ccccc1)N(Cc1ccccc1-c1cccc(CNCc2ccc3c(c2)OCO3)c1)C1CCN(Cc2ccccc2)CC1.O=C(O)C(F)(F)F,93,77,29
O=C(Nc1ccc2c(c1)CCN2C1CCN(Cc2csc3ccccc23)C1)c1ccco1 (stereo not drawn),95,95,0
